# In all, about 69,000 compounds went through this assay and about 8,600 (12%) showed an effect of 50% or more. What follows is part of a selection rich in strong results, with near analogues and random picks from the rest.
# System: Plasmodium berghei
# Assay: Screen against P. berghei liver stage (PbLuc), transformed with Luciferase, at 10uM
# Type: functional, HepG2
# Settings: tested at 10 uM
row,Structure (SMILES),INHIBITION
1,CC(=O)NCCNC(=O)C1(N2CCCCC2)Cc2ccccc2C1,-46.4%
2,Cc1cc(C(=O)N2CCn3nc(C(=O)NC4CC4)cc3C2)nc(C)n1,34.2%
3,CC(C)c1nc(C2CCCN2CC(=O)Nc2nncs2)no1 (configuration not stated),10.2%
4,CCN(CC)[C@H]1C[C@@H](Cc2cc(CO)on2)C1(C)C,17.4%
5,COc1cc(S(=O)(=O)N2CCc3ccc(Cl)cc32)cc(C(=O)O)c1OC,-11.4%
6,O=C(c1cccc(C2CCNC2)c1)N1CCC(c2ncc[nH]2)CC1 (configuration not stated),-6.61%
7,O=C([C@H]1CCCO1)N1Cc2nccn2CC(COc2cccnc2)C1 (some centres not stated),-30%
8,Cc1ccc(NC2CCCN(CCCc3ccccc3)C2)nn1 (configuration not stated),35.7%
9,COCCN1CCCC(c2ncc(C(=O)N(C)C)c(C)n2)C1 (configuration not stated),9.98%
10,O=C(Cc1cccs1)N1CCCCC1c1ccn2ccnc2n1 (configuration not stated),26.3%
11,O=C(NCc1ccc(CO)cc1)C1CCOc2ccccc2C1 (configuration not stated),5.91%
12,CC(c1cccc(-c2ncccc2C#N)c1)N(C)C (configuration not stated),19.3%
13,C1CN(Cc2noc(C3CC3)n2)CCN(Cc2nnc(C3CC3)o2)C1,74.9%
14,Cc1nccn1CCCC(=O)N1CCC(N(C)c2cccnn2)CC1,12.7%
15,COCC(=O)N1CCCC(COc2ccccc2C)C1 (configuration not stated),-4.37%
16,O=C(COCc1ccccc1Cl)N1CCN(c2ccc(Br)cn2)CC1,60.3%
17,FC(F)(F)CCc1ncnn1-c1ccc2c(c1)OCO2,-147%
18,CN1CCC(c2nc3ccc(-c4cccc(F)c4)cn3n2)CC1,33.5%
19,CCN1CCN(C(=O)NCc2cccnc2-n2cccn2)CC1,33.8%
20,CCCN(Cc1ccccc1)Cn1nc(C)c2c(C)onc2c1=O,49.9%
21,CCn1nc(C)c2nc(C(C)C)nc(NCCCn3ccnc3)c21,-13.085%
22,CCc1cc(C(=O)N2CCCC(Cc3ccc(NC)nn3)C2)on1 (configuration not stated),60.4%
23,Cc1csc(CNC(=O)N(C)Cc2ccncc2)n1,-53.6835%
24,O=C1COc2ccc(C(=O)NS(=O)(=O)c3cc(F)ccc3F)cc2N1,33.3%

row,Structure (SMILES),INHIBITION
1,CCN1CCn2c(C)cnc2C12CCN(C(=O)CC(C)C)CC2,-0.182%
2,O=c1n(Cc2cccc(F)c2)nc2ncccn12,-31.7%
3,O=C([C@H]1C[C@H]2OCC[C@H]2N(CCc2ccccc2)C1)N1CCCO1,43.9%
4,CC(=O)c1ccc(NC(=O)NCc2cccc(N(C)C)n2)cc1C,62.1%
5,CCNC(=O)[C@@H]1C[C@H](N)CN1Cc1ccc(Sc2ccc(C)cc2)o1,67.5%
6,CCN(CC)C(=O)[C@@H]1C[C@H](N)CN1c1noc(-c2ccccc2)n1,9.04%
7,O=C(CCc1ccsc1)NCC1CCN(Cc2cccs2)CC1,14.6%
8,c1ccc2c(c1)CCN2c1nc(N2CCOCC2)c2nn[nH]c2n1,39.9%
9,CN1CCN(c2ncccn2)CC1C(N)=O (configuration not stated),-7.66%
10,COc1ccccc1CN1CC[C@]2(C[C@H](OC)CO2)C1,-29.2%
11,Cc1cc(C(=O)NCCN2CCCCCC2)nn1C(C)(C)C,76.6%
12,Cc1cc(CNC(=O)N2CCN(C(C)c3cccnc3)CC2)c(C)o1 (configuration not stated),35.2%
13,Oc1cc(C2CCCCN2C2CCCC2)nc(-c2ccncc2)n1 (configuration not stated),16.5%
14,O=C(c1ccco1)N1CCC2(CCCN(c3ncccn3)C2)C1 (configuration not stated),77.4%
15,O=C(c1cc[nH]n1)N(Cc1cccc(O)c1)CC1CC1,5.64%
16,Cc1nc(N2C[C@@H](CN3CCCN(C)CC3)[C@@H](CO)C2)c2sccc2n1,26.6%
17,CN(C)CCNC(=O)c1ccn(-c2ccc3ccccn23)n1,13.6%
18,Cn1cc(C(=O)NCc2ccc(N3CCCC3)nc2)ccc1=O,35.9%
19,CN(C)c1ccc(CC2CCN(c3cnccn3)C2)nn1 (configuration not stated),0.696%
20,CN1CC[C@H](N(C)Cc2ccccc2)C[C@H](O)C1,18.4%
21,NC(=O)COc1cccc(CN2CCc3cncnc3C2)c1,11.2%
22,O=C(NCCc1ccccc1)N1C[C@@H]2C[C@H](C(=O)N3CCCC3)[C@H](C1)O2,57.1%
23,CCOC(=O)CN(C)Cc1cnc(C)s1,8.38%
24,CC(C)CN1CCn2c(COCc3cccnc3)nnc2C1,-29.3%

row,Structure (SMILES),INHIBITION
1,CC(C)Nc1cccc(CNC(=O)N2CCC[C@@H]2CO)c1,52.2%
2,Cc1cnc(-c2nc(C3CCN(Cc4ccccc4O)CC3)no2)cn1,23.7%
3,CC(C)c1cc(C(=O)N2CCc3ccccc3C2C(=O)O)n(C)n1 (configuration not stated),66.3%
4,CNC(=O)[C@H]1C[C@@H]2CN(Cc3c(C)noc3C)C[C@@H]2N1C(C)=O,22.2%
5,CCOC(=O)COc1ccc(C(C)=O)c(O)c1,38.2%
6,OCCOc1ccc(NCc2cccc3cn[nH]c23)cn1,-1.45%
7,O=C1[C@H]2CN(Cc3ccncc3)C[C@H]2CN1c1cncnc1,32.8%
8,CN(C)CC1CN(Cc2ccc3c(c2)OCO3)Cc2nccn2C1 (configuration not stated),43.8%
9,CN1CCCC(c2cccc(-c3ccccc3F)n2)C1 (configuration not stated),31.15%
10,CN(C)[C@@H]1CN(C(=O)COc2cccc(F)c2)C[C@H]1O,54.5%
11,CN(C)CCO[C@@H]1CC[C@H]2[C@H]1OCCN2C(=O)c1ccncc1,29.3%
12,COc1ncc(CN2CC[C@@](C)(O)[C@H](Oc3cccc(F)c3)C2)cn1,37.9%
13,COC(=O)CCCNC(=O)N1CCc2c([nH]c3ccc(Cl)cc23)C1,-50%
14,Cc1nc(C(C)NC(=O)c2cn(Cc3ccc(Cl)cc3)nn2)n[nH]1 (configuration not stated),39.9%
15,Cc1ccc(C(=O)NC2CCN(C(=O)Nc3ccccn3)CC2)s1,-21.9%
16,COc1ccc(C(=O)N2CC(=O)N(CC3CC3)CC(O)C2)cc1 (configuration not stated),42.7%
17,Cc1nn(C)c(N(C)C)c1CNCc1cccc(Cl)c1,68.1%
18,O=C(c1ccco1)N1C[C@@H]2CCN(c3cccnc3)C[C@@H]2C1,90.5%
19,O=C(COc1ccccc1F)N1CCCCC1c1ccn2ccnc2n1 (configuration not stated),63.4%
20,CCN(CC)c1ccc(NS(=O)(=O)c2cccnc2)cn1,77.5%
21,N#Cc1ccccc1OCCN1CCn2c(nnc2C2CC2)C1,39.5%
22,O=C(c1cn(CC(=O)N2CCc3[nH]cnc3C2)c2ccccc12)C1CC1,12.6%
23,Cc1nc(-n2nc(-c3cccs3)cc2N)[nH]c(=O)c1C,50.9%
24,Cc1ccc(C(=O)NC2CCN(C(=O)Nc3ccccn3)CC2)o1,-1.58%

row,Structure (SMILES),INHIBITION
1,COc1ccccc1OCCNCCn1cccn1,19.4%
2,Fc1ccc(CN2CCCC(c3nnc(-c4cnccn4)o3)C2)cc1F (configuration not stated),58.6%
3,CCc1nccn1-c1cncc(C2CCCN2CC(=O)N2CCCC2)n1 (configuration not stated),4.08%
4,CC(C)CN1C(=O)C2(CCN(Cc3nccs3)C2)c2ccccc21 (configuration not stated),81.8%
5,Cc1ccc(NC(=O)N2CCC3(CCC(C(=O)N(C)C)O3)CC2)cc1 (configuration not stated),46.6%
6,Cc1nc(N(C)C)ncc1C(=O)N[C@H]1Cc2ccccc2[C@@H]1N,2.7%
7,CSc1ccc(CN(C(=O)c2cc(C)[nH]c(=O)c2)C2CC2)cc1,50.8%
8,O=C1[C@@H]2CCN(Cc3ccccn3)C[C@@H]2OCCN1c1ccccc1,10.1%
9,COCCN1CCC(CNC(=O)Nc2ccc(F)c(Cl)c2)C1 (configuration not stated),7.44%
10,COc1cccc(CN2CCc3nc4ccsc4c(=O)n3CC2)c1,54.4%
11,CCCOCC(=O)NS(=O)(=O)c1ccc2c(c1)OCCCO2,51.6%
12,CC(C)COc1cccc(-c2nc3c([nH]2)CCNC3)c1,41.5%
13,CCOc1cc(NC(=O)N2CCC3(CCOCC3)C2)ccc1C,-38.1%
14,CS(=O)(=O)N1C[C@@H]2COC[C@@H](CC(=O)N3CCCCO3)[C@@H]2C1,28.2%
15,Cc1cc(C(F)(F)F)cc(N2C[C@@H](CN(C)CCO)[C@@H](CO)C2)n1,0.348%
16,CS(=O)(=O)NCC1CCCCN1C(=O)c1cccc(C(F)(F)F)c1 (configuration not stated),30.6%
17,CN1CCCC[C@@H]2[C@H]1[C@@H](c1ccccc1)CCN2C(=O)c1cccnc1,47.2%
18,CCc1nc(C)c(C(=O)NCCN2CCCC2)s1,-19.9%
19,COC(=O)c1ccc(OCCn2cnc(C#N)n2)cc1,7.18%
20,c1cnc(CC2CCN(c3cnccn3)CC2)cn1,33.2%
21,CN1CCN(C(=O)COCc2nc(-c3ccncc3)no2)CC1,11.4%
22,CC(C)CCN1Cc2c(C(=O)O)ncn2-c2ccccc2S1(=O)=O,31.8%
23,O=C1CC2(CCCCN2C(=O)c2cccs2)CN1CC1CC1 (configuration not stated),11.2%
24,CCOC(=O)CN(CC(F)(F)F)C(=O)c1nc(C)n2ccccc12,22.3%

row,Structure (SMILES),INHIBITION
1,CC(O)CN1CCC(CNCc2cccc(C(=O)N(C)C)c2)CC1 (configuration not stated),-38.7%
2,N#CCCN(C(=O)CN1CCCC1c1cccs1)c1ccccc1F (configuration not stated),13.833%
3,COc1ncnc(N)c1CNCCc1ccc(-n2cccn2)cc1,16.8%
4,CC[C@H]1N(C)CCC[C@]12CCC(=O)N2Cc1ccncc1,43.2%
5,Cc1nsc(N2CCCN(C(=O)NCc3cc(C)on3)CC2)n1,45%
6,c1ccc(OC2C[C@@H]3CN(Cc4cnccn4)C[C@@H]3C2)cc1 (some centres not stated),-15.3%
7,CCc1nc(CN(C)C2CCN(CCc3ccncc3)C2)no1 (configuration not stated),-12.2%
8,COc1cccc(-n2cc3[nH]c(=O)n(C(C)C)n3c2=O)c1,-34%
9,COCCN1C(=O)C2(CCC(C(=O)Nc3ccc(F)cc3)CC2)N=C1C (configuration not stated),20.1%
10,CCOCCOc1ccc(S(=O)(=O)N2CCc3c(nc[nH]c3=O)C2)cc1,5.05%
11,O=C(C1CCOCC1)N1C[C@H]2CC(OCc3ccccc3)C[C@H]2C1 (some centres not stated),-25.3%
12,Cc1cc2c(cc1NC(N)=O)OCO2,43.2%
13,CCCc1cncnc1N1CCC(NCc2cc3ccccc3[nH]2)CC1,88.2%
14,Cc1noc([C@@H]2C[C@H]3CN(CC4CCOCC4)C[C@H]3O2)n1,-7.7%
15,COc1ccc(CN2CC[C@@H](O)[C@@H]2Cc2ccccc2)cc1,-23.7%
16,CN(CC(=O)NCC(F)(F)F)Cc1cccc2c1OCCO2,44.7%
17,Cc1n[nH]cc1CNC1CCN(c2ccccc2)CC1,49.9%
18,Cc1ccc(-c2cc(CNCCn3cc(C)cn3)on2)cc1,60.4%
19,Cc1ccc(C(=O)N2CC[C@@]3(O)CCCC[C@H]3C2)cc1,56.3%
20,Cc1ncc2c(n1)CN(C(C(N)=O)c1ccccc1)CC2 (configuration not stated),-40.4%
21,CC(C)(C)NC(=O)C1CSCN1S(=O)(=O)c1ccccc1F (configuration not stated),32.7%

# — ChEMBL document CHEMBL4513216, “Probing the Open Global Health Chemical Diversity Library for Multistage-Active Starting Points for Next-Generation Antimalarials” (ACS Infect Dis, 2020)
